# OPRM1-OPRD1 ag: agonists of OPRM1-OPRD1 heterodimerization, primary screen, cell-based, luminescence | AID 504326, 2011 | cells | Mu-type opioid receptor (Homo sapiens) + Delta-type opioid receptor (Homo sapiens), … | activation, % at 9.3 µM | 340,000 tested, 0.3% active; in the data active = activation above about 18%
# HTR5A ag ctr: HTR5A agonists in luminescence cell assay, primary screen, counter-screen for OPRM1-OPRD1 heterodimer agonist project, full-deck HTS. 5-hydroxytryptamine receptor 5A (Homo sapiens), P47898. activation, % at 9.3 µM. 340,000 tested, 0.61% active. cell-based; in the data active = activation mostly above about 9.5%, no sharp cut-off; inactive = mostly below about 7.6%
# Target sequence (P47898 whole entry, looked up): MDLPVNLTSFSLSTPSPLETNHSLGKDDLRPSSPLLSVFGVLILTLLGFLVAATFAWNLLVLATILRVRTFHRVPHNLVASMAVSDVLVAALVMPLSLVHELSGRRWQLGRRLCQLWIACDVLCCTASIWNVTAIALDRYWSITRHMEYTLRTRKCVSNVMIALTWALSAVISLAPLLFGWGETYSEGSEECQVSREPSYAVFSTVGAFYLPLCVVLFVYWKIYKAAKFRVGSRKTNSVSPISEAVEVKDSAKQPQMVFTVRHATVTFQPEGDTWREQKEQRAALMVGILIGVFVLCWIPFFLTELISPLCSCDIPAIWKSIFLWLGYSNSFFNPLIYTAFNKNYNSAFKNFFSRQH
# HTR5A inv ag: HTR5A inverse agonists in luminescence cell assay, primary screen, counter-screen for OPRM1-OPRD1 heterodimer inverse agonist project, full-deck HTS | 5-hydroxytryptamine receptor 5A (Homo sapiens), P47898 | HTR5A cell line, inverse agonism | inhibition, % at 9.3 µM | 340,000 tested, 0.083% active | AID 504634, 2011; in the data active = inhibition mostly above about 23%, no sharp cut-off; inactive = mostly below about 18%
# HTR2A ag: mouse Htr2a agonists via beta-arrestin recruitment, primary screen, cell-based, luminescence. 5-hydroxytryptamine receptor 2A (Mus musculus), P35363. CHO-K1 mHTR2A beta-arrestin complementation; percent of 30 µM serotonin response. activation, % at 7.6 µM. 360,000 tested, 0.66% active. AID 624169, 2012;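 active = activation above a run cutoff, the mean activation of all tested compounds plus 3 SD, cut at about 14% in these data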
# MOR-DOR inv ag-1: inverse agonists of MOR-DOR heterodimerization, primary screen, cell-based, luminescence; inhibition, % at 9.3 µM; 340,000 tested, 0.21% active; cell-based MOR-DOR heterodimer luminescence, inverse agonism; AID 504357, 2011; Mu-type opioid receptor (Homo sapiens) + Delta-type opioid receptor (Homo sapiens), …; in the data active = inhibition above about 22%, passing the limit was not always enough
# OPRM1-D1 inv cf: inverse agonists of MOR-DOR heterodimerization, confirmation, cell-based, luminescence; shares compounds with MOR-DOR inv ag-1; inhibition, % at 9.3 µM; 580 tested, 20% active; cells expressing OPRM1/OPRD1 heterodimer; in the data active = inhibition above about 32%
# HTR5A inv count: HTR5A inverse agonists, counter-screen for OPRM1-OPRD1 inverse agonist project, cell-based, luminescence; inhibition, % at 9.3 µM; shares compounds with MOR-DOR inv ag-1; HTR5A-expressing cells, inverse agonism; 580 tested, under 10 active
# MOR-DOR inv ag-2: inverse agonists of MOR-DOR heterodimerization, counter-screen for HTR5A inverse agonist project, cell-based, luminescence. shares compounds with HTR5A inv ag. U2OS counter-screen cells, complementation luminescence. 190 tested, under 10 active. inhibition, % at 9.3 µM
# HTR5A inv confrm: HTR5A inverse agonists, retest of hits, confirmation, cell-based, luminescence | shares compounds with HTR5A inv ag | HTR5A-expressing cells, inverse agonism | inhibition, % at 9.3 µM | 190 tested, under 10 active
# OPRM1 ag: OPRM1 agonists via beta-arrestin recruitment, confirmation, counter-screen for mouse HTR2A agonist project, cell-based, luminescence, single concentration. shares compounds with HTR2A ag. U2OS OPRM1 beta-arrestin PathHunter; DMSO 0%, DAMGO 9.3 µM 100%. activation, % at 9.3 µM. 2,300 tested, 5.3% active. AID 624380, 2012;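 active = mean activation above the mean of DMSO-only wells plus 3 SD, cut at about 0.5% in these data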
# m5-HT2A ag conf: mouse HTR2A agonists, beta-arrestin recruitment, confirmation, cell-based, luminescence, CHO-K1 PathHunter, triplicate; shares compounds with HTR2A ag; DMSO 0%, 30 µM serotonin 100%; activation, % at 7.6 µM; 2,300 tested, 19% active; AID 624381, 2012;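 active = mean activation across triplicates above the hit threshold derived in the original primary screen, cut at about 15% in these data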
# Numbers stand for hits; 0 = inactive; - = not tested or not shown. Hits are enriched below; roughly 1.6% of the tested compounds scored in any of these assays. Unless noted, the rule behind the calls is not given here.
SMILES,OPRM1-OPRD1 ag,HTR5A ag ctr,HTR5A inv ag,HTR2A ag,MOR-DOR inv ag-1,MOR-DOR inv ag-2,HTR5A inv confrm,others
O=C(Nc1ccncc1)C1c2ccccc2Oc2ccccc21,0,0,0,0,36,-,-,OPRM1-D1 inv cf=0;HTR5A inv count=0
CCOc1ccc(NC(=S)NC(=O)c2c(Br)cnn2C)c([N+](=O)[O-])c1,0,0,36,0,0,0,0,
COC(=O)c1ccc(COc2ccc(/C=C(\C#N)c3nc4ccccc4[nH]3)cc2OC)o1,0,0,0,0,0,-,-,
O=S(NCc1ccco1)C12CC3CC(CC(C3)C1)C2 (stereo not drawn),0,0,40,0,0,0,0,
CC1CCCCN1CCNC(=O)C1CCN(S(=O)(=O)N2CCCCC2)CC1 (stereo not drawn),0,0,0,15,13,-,-,OPRM1-D1 inv cf=0;HTR5A inv count=0;OPRM1 ag=0;m5-HT2A ag conf=0
COc1ccc2c(c1OC)C(CC(C)=O)N1CCc3cc4c(cc3C1C2=O)OCO4 (stereo not drawn),-,-,-,0,-,-,-,
CCCC#Cc1ccc2c(c1)O[C@H](CN(C)C(=O)CC1CC1)[C@H](C)CN([C@@H](C)CO)S2(=O)=O,-,-,-,0,-,-,-,
COc1ccc(Cl)cc1NC(=O)CNCC(c1ccccc1)N(C)C (stereo not drawn),0,0,0,0,0,-,-,
COc1ccc(NS(=O)(=O)c2cccc(C(=O)NCC(c3ccccc3)N(C)C)c2)cc1 (stereo not drawn),0,0,0,0,0,-,-,
COc1ccccc1CNc1nc(NCCN2CCNC2=O)c2sccc2n1,-,-,-,0,-,-,-,
CCCOc1cccc(C(=O)N/N=C/c2ccoc2)c1,0,0,45,0,0,0,0,
CC1=C(C)C(=O)C(N2CCOCC2)=CC1=O,0,0,0,0,47,-,-,OPRM1-D1 inv cf=0;HTR5A inv count=0
N/C(=N\OC(=O)CCN1C(=O)c2ccccc2C1=O)c1ccccn1,0,0,47,0,0,0,0,
CC(C)Cn1c(-c2ccc(Br)cc2)c[nH]c1=S,0,0,81,0,0,0,0,
CN(C)/N=C/c1cc([N+](=O)[O-])ccc1O,0,0,28,0,0,0,0,
Cc1ccccc1N1CCN(C2CCCN(C(=O)CSc3ccccn3)C2)CC1 (stereo not drawn),-,-,-,0,-,-,-,
O=C(NC1CC1)c1ccc2c(Cl)c3c(nc2c1)CCCC3,0,0,0,0,0,-,-,
S=c1[nH]cc(-c2ccc(Cl)cc2)n1Cc1ccccc1,0,0,31,0,0,0,0,
O=C(COC(=O)c1ccccc1F)c1ccc(-n2nncc2-c2ccco2)cc1,0,0,0,0,33,-,-,OPRM1-D1 inv cf=0;HTR5A inv count=0
CC(CCc1ccccc1)NC(=O)COC(=O)c1ccccc1O (stereo not drawn),0,0,0,0,0,-,-,
NS(=O)(=O)c1ccc(CCNC(=O)CSc2nc3c(sc(=S)n3-c3ccccc3)c(=O)[nH]2)cc1,-,-,-,0,-,-,-,
CCCCCc1c(-c2ccccc2OC)ncn1CCc1ccccc1OC,-,-,-,0,-,-,-,
Cc1cccc(C)c1-n1nnnc1-c1nc2cc3ccccc3cc2[nH]c1=O,-,-,-,0,-,-,-,
CS(=O)(=O)Nc1cccc(C2=NN(C(=O)CCC(=O)O)C(c3cccs3)C2)c1 (stereo not drawn),0,0,0,0,0,-,-,
N#CC(C#N)=C(N)/C(C#N)=C/c1cc(O)c(O)c(O)c1,0,0,30,0,0,0,0,
SMILES,OPRM1-OPRD1 ag,HTR5A ag ctr,HTR5A inv ag,HTR2A ag,MOR-DOR inv ag-1,MOR-DOR inv ag-2,HTR5A inv confrm,others
NC(=O)CN1C(=O)C(O)(CC(=O)c2ccccc2O)c2ccccc21 (stereo not drawn),0,0,0,0,43,-,-,OPRM1-D1 inv cf=43;HTR5A inv count=0
CC(C)C1NC(=S)N(Cc2ccccc2)C1=O (stereo not drawn),0,0,0,0,0,-,-,
Clc1ccc(CN2C3=NCCCN3c3ccccc32)cc1,0,0,0,0,0,-,-,
CCNC(=O)C1(C)CCN(C(=O)c2cccc(C#N)c2)C1 (stereo not drawn),-,-,-,0,-,-,-,
CCOc1ccc2nc(-c3cc(NC(C)=O)ccc3O)sc2c1,0,0,0,0,27,-,-,OPRM1-D1 inv cf=0;HTR5A inv count=0
COc1ccc(NC(=O)CN2CCC(C)CC2)c([N+](=O)[O-])c1,0,0,0,0,0,-,-,
Cc1cc(O)c(NC(=S)NC(=O)c2ccc(-c3ccc(Cl)cc3)o2)cc1C,0,0,65,0,0,0,0,
O=C(Nc1ccc2c(c1)OCCO2)C(C1CC1)n1c(=O)c(-c2cc3ccccc3[nH]2)nc2ccccc21 (stereo not drawn),-,-,-,0,-,-,-,
CC1(C(=O)NS(=O)(=O)c2cccc(F)c2)CCN1C(=O)Cc1cccs1 (stereo not drawn),-,-,-,0,-,-,-,
COc1ccccc1-c1nnc(NC(=O)CCS(=O)(=O)c2ccccc2)o1,0,0,40,0,0,0,0,
CCOc1ccc(NC(=S)NC(=O)c2c(Cl)cnn2CC)c([N+](=O)[O-])c1,0,0,0,0,0,-,-,
O=C(Nc1c(C(=O)O)[nH]c2ccccc12)NC1CCCCC1,0,0,0,0,32,-,-,OPRM1-D1 inv cf=0;HTR5A inv count=0
CC(C)c1ccc(C(=O)N2CCCCC2c2cc(C(=O)Nc3ccncc3)no2)cc1 (stereo not drawn),-,-,-,0,-,-,-,
COc1ccc(CN(C)C(=O)CCNS(=O)(=O)c2ccccc2)c(OC)c1,-,-,-,0,-,-,-,

# Screening results as filed in PubChem BioAssay.
